An excerpt weighted towards active compounds, which were near 2.8% of everything screened.
D3 antag: D3 dopamine receptor (human) antagonism; AID 652054; D3R cells, DiscoveRx beta-arrestin luminescence, antagonist mode; hits give low values; actives 2.5% (n = 360,000); max response, negative = inhibition, %; in the data active means max response below about -50%; inconclusive means no clear call, values can overlap the other calls; further: on the % scale 0 is the no-effect control and ±100 the full control effect
Target sequence (P35462 whole entry, looked up): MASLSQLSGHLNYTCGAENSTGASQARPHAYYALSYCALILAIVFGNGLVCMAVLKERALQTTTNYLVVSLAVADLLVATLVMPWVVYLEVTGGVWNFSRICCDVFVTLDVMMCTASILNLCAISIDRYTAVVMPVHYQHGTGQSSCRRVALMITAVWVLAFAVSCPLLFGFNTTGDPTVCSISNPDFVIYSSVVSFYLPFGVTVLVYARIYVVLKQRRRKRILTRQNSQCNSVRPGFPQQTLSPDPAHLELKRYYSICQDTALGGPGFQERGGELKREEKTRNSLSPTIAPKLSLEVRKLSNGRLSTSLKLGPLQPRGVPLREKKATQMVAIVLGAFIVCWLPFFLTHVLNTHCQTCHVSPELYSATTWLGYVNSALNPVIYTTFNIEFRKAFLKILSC
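Cells expressing the human receptor were seeded at 1500 cells/well, incubated overnight at 37 degrees C in 5% CO2, then exposed to library compounds with dopamine controls for 90 minutes at 37 degrees C before luminescent detection.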
DRD3 agonist: D3 dopamine receptor (human) agonism; P35462; D3R DiscoveRx beta-arrestin cells, luminescence, 90 min; max activation, %; actives 0.58% (n = 410,000); in the data active means max activation above about 30%; further: 0% is about no effect
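Agonist-mode cell screen: cells plated at 1500/well and incubated overnight at 37 °C, then exposed to library compounds for 90 min at 37 °C. Detection reagent was added for 30–60 min at room temperature, and luminescence was read.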
a7 integrin act: integrin-mediated muscular dystrophy alleviation activation; alpha7betagal myoblasts, beta-gal FDG fluorescence, 48 h; Potency, µM (titrated, usually from 38.3 µM), without a hit: at the top dose activation, hits mostly activators; actives 0.064% (n = 350,000);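 further: potency means the concentration at half of the fitted maximal effect; 100% = response of the positive control SU9516; nearly all actives have a fitted effect of over 60% in size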
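alpha7betagal+/- myoblasts (passage 13, 250/well) treated 48 h at 37C with compounds at 1:260 dilution of DMSO stock. Lysed, then beta-galactosidase activity read as FDG fluorescence (ex 480/em 540) after 30 min, with pre-read for autofluorescence.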
MBNL1 CUG block: blocks human MBNL1 binding to CUG repeat RNA; Potency, µM (doses to about 57.5 µM), for inactives: at the top dose activity change, negative = inhibition, actives largely listed as inhibitors; Q9NR56; TR-FRET MBNL1-His/biotin-(CUG)12 binding, 665/545 ratio; actives 0.036% (n = 280,000); active means well fitted inhibition curve with a large enough effect in the signal ratio, with a control signal flat, not every such curve was filed as active; inconclusive means small, poorly fitted or top-dose-only effect, or effect the other way, or a change in a side signal; inactive means no such curve, though single readings can be large or run the other way; the % refers to the signal ratio; further: potency means the concentration at half of the fitted maximal effect; on the % scale 0 is the no-effect control and ±100 the full control effect
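Compound titration spanned 92 nM–58 uM against the MBNL1-His/biotin-(CUG)12 complex. After 60 min at room temperature with 5 nM streptavidin-XL665 and 0.055 ng/ul terbium anti-His, ratiometric 665/545 nm emission (Ex 340 nm) normalized to controls.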
PTHR1 agonist: PTHR1 (human) receptor agonism; Q03431; HEK293 GP2 PTHR1 cells, GloSensor cAMP luminescence, 1 h; Potency, µM (series often up to 115 µM), without a hit: top-dose activation, most hits filed as activators; actives 0.075% (n = 410,000); further: potency means the concentration at half of the fitted maximal effect; nearly all actives have a fitted effect of over 55% in size
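HEK-293-derived GP2 cells expressing PTHR1 and a GloSensor cAMP reporter, 3,000/well, plated overnight, given luciferin plus IBMX (each 0.5 mM as added) for 1 h at 37 °C, then compound for 1 h at 37 °C. Luminescence was read after 15 min at room temperature.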
CBFb-RUNX1 inh: blocks binding between human CBF-beta and RUNX1; Q01196+Q13951; AlphaScreen CBFb-His/RUNX1-biotin binding, biochemical; Potency, µM (highest dose often 59.8 µM), for the others: at the top dose activity, negative = inhibition, usual class: inhibitors; 230,000 tested, under 10 active; further: % of control where 0% means no effect
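AlphaScreen binding: CBFb-His and RUNX1-biotin (30 nM each) preincubated 20 min, compound added for 15 min, then nickel and streptavidin beads for 90 min, all at room temperature. Disruption of the interaction by any mechanism counts as activity.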
Numbers without * were called inactive; i = inactive; ? = inconclusive; . = not tested or not shown; ! = a repeat was not active; [ ] = dose if it differs, or a comment. Unless noted, the call rests on the fitted dose curve; in most records, active means well fitted curve in the direction sought with a large enough effect; inconclusive means small, poorly fitted or top-dose-only effect, or another doubt; inactive means no such curve, though single readings can be large; an effect the other way counts as inactive or inconclusive.

SMILES	D3 antag	DRD3 agonist	a7 integrin act	MBNL1 CUG block	PTHR1 agonist	CBFb-RUNX1 inh
C=CCN(c1ccccc1)S(=O)(=O)c1cccc(C(=O)NCC(c2ccc(OC)cc2)N2CCCCC2)c1 (stereo not drawn)	?	-28	-40%	.	-18%	.
COc1ccc(/C=N/Nc2cc(C)nc(-n3nc(C)cc3C)n2)c(OC)c1	-8	-8	-47%	?	-41%	-25%
CCCCNc1cc(NC(C)=O)cc2cc(OC)c(OC)cc12	-75*	53*	-11%	?	i	-8%
Cc1csc(SCC(=O)NC2CCS(=O)(=O)C2)n1 (stereo not drawn)	-6	30*	16%	.	-24%	.
Cc1ccc(CN2CCN(CCCn3cnc4c(OCc5ccccc5)ncnc43)CC2)cc1	-53*	-64	-26%	.	-43%	.
CC(C(=O)NC(C)(C)C)N(C(=O)CS(=O)CC(=O)Nc1ccc(F)cc1)C1CCCC1 (stereo not drawn)	11	37*	-51%	-4%	i	.
Cc1ccccc1NC(=O)c1ccc(NS(=O)(=O)c2cc(C(C)(C)C)cc(C)c2C)cc1	-57*	-26	0%	-3%	-7%	-4%
COC(=O)CCCn1c(-c2ccc(C)cc2)c(C)n2c3c(=O)n(C)c(=O)n(C)c3nc12	.	2	.	.	-13%	.
Oc1ccc(CN2CCN(c3ccccc3)CC2)c2cccnc12	-100*	-26	-49%	-8%	i	?
O=C(COC(=O)c1ccccc1NCCO)NCCC1=CCCCC1	-64*	-15	-17%	.	i	.
C=CCOC(=O)c1[nH]c2c(c1C)C(=O)CC(c1ccco1)C2 (stereo not drawn)	-26	-9	0%	?	-79%	-10%
Cc1ccc(NC(=O)CN2CCC(C(=O)c3ccc4c(c3)OCCO4)CC2)cc1	-52*	-4	-26%	1%	-20%[57.5 µM]	-7%
Cc1cccc(Nc2nc(N)c([N+](=O)[O-])c(N3CCN(C)CC3)n2)c1	-64*	-32	-13%	6%	i	4%
O=C(OCc1ccccc1)c1ccc(NCc2cc(O)ccc2O)cc1	-68*	-8	-54%	.	-34%	.
O=C(CN1CCCCC1)c1c[nH]c2ccccc12	7	0	-10%	-4%	-17%	.
COc1ccccc1-c1nnc(NC(=O)c2ccc(S(=O)(=O)N3CCOCC3)cc2)o1	-18	-9	2%	0%	-40%	.
COc1ccccc1N1CCN(CCS(=O)(=O)c2cc(Cl)ccc2Cl)CC1	-93*	-10	-24%	.	-32%	.
O=C(COC(=O)c1ccccc1)NC1CCCC1	-4	1	-17%	-16%	-6%	.
OCCN1CCN(CC/C=C2/c3ccccc3Sc3ccc(Cl)cc32)CC1	-12	0	.	.	-1%	.
Cc1sc2ncnc(N3CCN(CCOc4ccc(Cl)cc4)CC3)c2c1C	-27	39*	-46%	0%	i	-8%
COc1ccc(C)cc1NC(=O)c1cc(S(=O)(=O)N2CCCCC2)c[nH]1	.	-25	.	.	-9%	.
Cc1cc(C)n(CC(=O)c2cccc([N+](=O)[O-])c2)n1	-58*	-12	16%	?	?	-7%
CCCc1nc(SCC(=O)c2ccc(OC)cc2)c2ccccc2n1	36	33*	-21%	29%	-20%	15%
CCCCCCCC/C=C\CCCCCCCC(=O)N(CCO)CCO	.	.	.	.	.	8%[21.7 µM]
CCOC(=O)c1cc(C)[nH]c(=O)c1C#N	19	1	4%	?	i	-16%
SMILES	D3 antag	DRD3 agonist	a7 integrin act	MBNL1 CUG block	PTHR1 agonist	CBFb-RUNX1 inh
COc1ccc(C(=O)Nc2cc3c(cc2N2CCCCC2)n(C)c(=O)n3C)cc1OC	24	32*	29%	11%	-2%	.
COC(=O)C1=C(C)N(CCCC(=O)O)C(=O)NC1c1ccccc1OS(=O)(=O)c1ccccc1[N+](=O)[O-] (stereo not drawn)	-9	9	18%	.	8%	.
O=C(CSc1ccc2c(c1)OCCO2)Nc1ccc(Br)cc1	-63*	7	-9%	-3%	-43%	0%
CC(NC(=O)Cn1ncc(Cl)c(Cl)c1=O)C12CC3CC(CC(C3)C1)C2 (stereo not drawn)	-77*	-14	-52%	?	-22%	3%
Cc1c(NS(=O)(=O)c2cccs2)cccc1-c1nc2cccnc2s1	-4	5	10%	4%	-41%	-2%
COCCCNC(=O)CCCn1c(SCC(=O)c2ccc(F)cc2)nc2c(sc3ccccc32)c1=O	.	5	.	.	-11%	.
CCc1ccc(N(C(=O)c2snc(C(N)=O)c2N)C(C(=O)NC2CCCC2)c2ccco2)cc1 (stereo not drawn)	-15	-5	2.5µM*	4%	-5%	.
O=C(CN1CCN(S(=O)(=O)c2ccccc2)CC1)Nc1ccc2c(c1)CCC2	-53*	-25	-2%	-27%	-25%	-7%
CC1(Oc2ccccc2-c2ccno2)CCN(Cc2csc3ccccc23)C1 (stereo not drawn)	-78*	-21	.	.	-3%	.
COc1ccc(CC(=O)NCCN2CCOCC2)cc1	10	-1	-1%	2%	i	.
CSc1cccc(NC(=O)c2ccc(CN3CCc4ccccc4C3)cc2)c1	-96*	-7	-2%	-2%	-35%	.
CCCCn1c(SCC(=O)O)nc2ccccc21	-80*	-11	2%	2%	-18%	0%
Cc1cc(C)cc(NC(=S)N2CC(C)OC(C)C2)c1 (stereo not drawn)	6	15	22%	-4%	i	.
O=C(c1ccc(S(=O)(=O)N2CCOCC2)cc1)N1CCN(c2ccc(F)cc2)CC1	33	-2	7%	3%	i	-6%
CC(=O)n1cc([C@H]2C=C(C(N)=O)O[C@@H](OCc3ccc(CO)cc3)C2)c2ccccc21	66	36*	8%	.	i	.
Cc1ccc(NC2=C/C(=N/S(=O)(=O)c3cccs3)c3ccccc3C2=O)cc1C	0	-3	7%	4%	i	-1%
COc1cccc(C(c2nnnn2Cc2ccccc2)N2CCN(C3CCCC3)CC2)c1OC (stereo not drawn)	0	-8	18%	-6%	i	4%
O=C(NCc1ccccc1)C(c1ccccc1F)n1c(=O)c(-c2ccco2)nc2ccccc21 (stereo not drawn)	0	7	.	.	2%	.
Cc1ccc(S(=O)(=O)Nc2ccc(O)c3ccccc23)c(C)c1	-53*	-13	1%	?	-32%	.
CN1C2CCC1/C(=C\c1ccccc1F)C(=O)/C2=C/c1ccccc1F	-54*	-8	-38%	-9%	-50%	2%

Assay outcomes: PubChem, National Center for Advancing Translational Sciences (NCATS)
